# According to PubChem BioAssay AID463173 (ICCB-Longwood Screening Facility, Harvard Medical School, 2010):
# Out of some 52,000 compounds screened, about 4,300 (8.3%) were called active. Cut-off read from the data, not from the text of the source: active = survival mostly below about 52% (no sharp cut-off); inactive = mostly above about 56%. The sample as a whole holds a higher share of actives than the screen did.
# System: DeltatarO mutant
# Test: S. aureus survival, RN4220 and DeltatarO strains – OD600, teichoic acid synthesis inhibitors, primary screen (AID 463173)
# Conditions: S. aureus RN4220 wild type/DeltatarO growth, OD600, 18 h, hits give low values, screened at 18.75 µg/mL (by protocol)
row,Compound,survival
1,CCOC(=O)c1c(NC(=O)c2cc(CC)on2)sc(C(C)=O)c1C,52% (inactive)
2,Cc1cccc(OCC(=O)Nc2ccc(C(=O)OCc3cc(=O)n4nc(C5CC5)sc4n3)cc2)c1,-2% (active)
3,CCOc1ccccc1CNC(=O)CCCn1nc(C)c2sc3ccccc3c2c1=O,85% (inactive)
4,Nc1n[nH]c(N)c1N=Nc1ccc(Cl)cc1,64% (inactive)
5,CNC(=O)COc1ccc(NC(=O)CCn2nc(-c3ccc(C)cc3)c3ccccc3c2=O)cc1,73% (inactive)
6,COc1ccc(OC)c(NC(=O)CSc2ccc(-c3sc(C)nc3C)nn2)c1,83% (inactive)
7,CC(C)NC(=O)CN1CCN(c2ccc(F)cc2)CC1,87% (inactive)
8,Cc1c(Cl)cccc1NC(=O)Cn1c(CCC(=O)O)ccc1-c1cccs1,50% (inactive)
9,Cc1ccc(Cl)cc1N1CCN(C(=O)C(C)n2ncn3cccc3c2=O)CC1 (stereo not given),66% (inactive)
10,COc1cccc(NC(=O)CCNS(=O)(=O)c2ccc(Br)s2)c1,37% (active)
11,COc1ccc(OC(=O)c2ccc3snnc3c2)cc1,86% (inactive)
12,Cc1ccc(Cl)cc1NC(=O)c1csnn1,78% (inactive)
13,CCOc1cc(C2c3c(oc4cc(C)cc(C)c4c3=O)C(=O)N2CCO)ccc1O (stereo not given),68% (inactive)
14,Cc1ccc(CN(C(=O)Nc2cccc(Cl)c2)c2ccccn2)cc1,40% (active)
15,CC(=O)OC(COCc1ccccc1)Cn1cnc2ccccc21 (stereo not given),69% (inactive)
16,COc1ccccc1NC(=O)c1ncn(-c2ccccc2)n1,115% (inactive)
17,COc1ccc(-c2csc(NC(=O)C(C)C)n2)cc1,84% (inactive)
18,CCCCCn1c(=O)[nH]c2cc(C(=O)N3CCN(c4ccc(OC)cc4)CC3)ccc2c1=O,135% (inactive)
19,COc1ccc(OC)c(NC(=O)COCc2cc(-c3ccc(F)cc3)on2)c1,93% (inactive)
20,O=C(NCCc1ccc(Cl)cc1)c1ccc(Cn2c(=O)c3cccn3c3cccnc32)cc1,43% (active)
21,CCc1ccccc1NC(=O)c1cc2nc(-c3ccc(Br)cc3)cc(C(F)(F)F)n2n1,84% (inactive)
22,CCCC(=O)n1nc(-c2cccnc2)nc1NCc1ccccc1,81% (inactive)
23,Cc1ccc(NC(=O)COc2ccc(-c3nn(C)c(=O)c4ccccc34)cc2)cc1,48% (inactive)

row,Compound,survival
1,Cc1nc(N2CCOCC2)c2c(C(=O)N3CCN(c4cccc(C(F)(F)F)c4)CC3)c(C)oc2n1,105% (inactive)
2,CCOC(=O)C1CCN(C(=O)Cn2ncc3c4ccccc4n(Cc4ccccc4F)c3c2=O)CC1,84% (inactive)
3,Cc1ccc(COc2ccc3oc(-c4ccccc4)c(C(=O)O)c3c2)cc1,34% (active)
4,O=C1C=CC(=O)C(c2ccc(Cl)cc2)=C1,66% (inactive)
5,CCOC(=O)c1noc2nc(C)n(CC(=O)Nc3cc(Cl)ccc3OC)c(=O)c12,109% (inactive)
6,CCC(c1nnnn1CCc1ccccc1)N(Cc1ccco1)Cc1cc2cc(C)ccc2[nH]c1=O (stereo not given),62% (inactive)
7,Cc1cc(C)c(NC(=O)CCn2c(=O)c3cccn3c3ccccc32)c(C)c1,49% (inactive)
8,CC(C)c1ccc(Nc2ncnc3onc(-c4ccc(F)cc4)c23)cc1,80% (inactive)
9,Cc1ccc(-n2nc(CO)c(C(=O)NCc3cccs3)n2)cc1C,39% (active)
10,CCCCN(CC)CCNC(=O)Cn1cnc2sc(C)c(S(=O)(=O)N3CCC(C)CC3)c2c1=O,69% (inactive)
11,CCCNc1ccc(-c2nc(-c3ccco3)no2)cc1[N+](=O)[O-],57% (active)
12,Oc1c(C(c2ccccc2F)N2CCC3(CC2)OCCO3)sc2nc(-c3ccco3)nn12 (stereo not given),102% (inactive)
13,CCc1ccc(-n2c(=O)c3cccnc3n2CC(=O)NCc2ccc(F)cc2)cc1,94% (inactive)
14,CCc1ccc(NC(=O)CSc2ccc(-c3sc(-c4ccccc4)nc3C)nn2)cc1,38% (inactive)
15,CCOC(=O)c1cccc(NC(=O)CCC(=O)N2CC(C)Oc3ccc(C)cc32)c1 (stereo not given),51% (inactive)
16,Cc1ccc(CNc2ncnc3c2nnn3C)cc1,58% (inactive)
17,COc1ccc(NC(=O)c2ccco2)cc1NC(=O)c1ccccc1[N+](=O)[O-],49% (inactive)
18,CN(C)c1cccc(C(=O)Nc2ccc(-c3nc4ccccc4s3)cc2)c1,106% (inactive)
19,O=C(Nc1ccc(F)cc1)c1oc2ccccc2c1NC(=O)C1CCCCC1,11% (active)
20,CCOc1ccc(S(=O)(=O)NC(=O)N(CC)Cc2cc3ccccc3o2)cc1,76% (inactive)
21,O=C(Nc1ccc2oc(-c3cccnc3)nc2c1)c1ccc(-c2ccccc2)o1,45% (active)
22,COc1ccc(-c2nc(-c3ccccc3)c(-c3ccc(O)cc3)[nH]2)cc1,1% (active)
23,Cc1cc(C)cc(NC(=O)c2sc3nc[nH]c(=O)c3c2C)c1,91% (inactive)

row,Compound,survival
1,Cc1ccccc1NC(=O)CCS(=O)(=O)c1cc(Br)cc2c1N(C(=O)C1CC1)CC2,96% (inactive)
2,CCc1ccc(CN(Cc2ccco2)C(=O)c2ccc(C)cc2)cc1,41% (active)
3,CCOC(=O)c1c(N)sc2c1CN(C(=O)OC)N(C(=O)OC)C2,112% (inactive)
4,COc1ccccc1-c1cc2nc(C)c(CCC(=O)NCCc3cccc(C)c3)c(C)n2n1,55% (inactive)
5,CCOc1ccc(CNC(=O)c2sc3nc(C)cc(C)c3c2-n2cccc2)cc1,75% (inactive)
6,CCNC(=O)Nc1ccc2nc(C)n(Cc3cccc(Cl)c3)c(=O)c2c1,104% (inactive)
7,Fc1ccc2c(c1)NC(c1ccncc1)=NC(c1cccs1)=N2,30% (active)
8,COc1cccc(-n2c(-c3ccc(C)cc3)cc3c2CC(C)(C)CC3=O)c1,18% (active)
9,CCOC(=O)c1cnc2ccc(OC)cc2c1NCCc1ccccc1,-2% (active)
10,CCc1ccc(C2=C(C)C(N3CCC(C(=O)NCc4ccccc4)CC3)=NS2(=O)=O)cc1,89% (inactive)
11,CCOc1ccccc1C(=O)Nc1ccc2nc(N(CC)CC)cc(C)c2c1,65% (active)
12,CCN(CC)CCNC(=O)C(=O)NCC(c1cccnc1)N1CCN(c2ccc(F)cc2)CC1 (stereo not given),79% (inactive)
13,COc1cccc(-n2cc(C(=O)NCc3ccccc3OC)c3ccccc3c2=O)c1,72% (inactive)
14,CC(=O)Nc1cccc(NC(=O)Cc2csc(COc3cccc(C)c3)n2)c1,89% (inactive)
15,CCOC(=O)c1c(Nc2ccc(OC)cc2)nnc(-c2ccccc2)c1-c1ccccc1,7% (active)
16,COc1ccccc1-c1cc(C(=O)Nc2c(C)nn(Cc3ccc(Cl)cc3)c2C)no1,29% (active)
17,Cc1nc(-c2ccccc2)cc(=O)[nH]1,109% (inactive)
18,CCOC(=O)c1cc2c(=O)n3ccccc3nc2n(CC(C)C)c1=NC(=O)c1c(-c2c(F)cccc2Cl)noc1C,165% (inactive)
19,C#CCN1CCOCC1,99% (inactive)
20,O=C(COc1ccc(S(=O)(=O)NC2CCCCC2)cc1)Nc1ccc(C(F)(F)F)cc1,64% (inactive)
21,Cc1ccc(NC(=O)NCc2ccc3c(c2)CCN3C(=O)c2ccccc2)c(Cl)c1,82% (inactive)
22,CCOc1cc(C(=O)Nc2ccc3nc(N4CCN(C)CC4)cc(C)c3c2)cc(OCC)c1OCC,137% (inactive)
23,Cn1ncc(C(=O)N2CCN(c3ccccc3)CC2)c1C1CCN(C(=O)OC(C)(C)C)CC1,78% (inactive)

row,Compound,survival
1,COc1ccccc1NC(=O)Cn1c(=O)n(Cc2ccc3c(c2)OCO3)c(=O)c2oc3ccccc3c21,77% (inactive)
2,COCCNC(=O)C(=O)NCC(c1cccnc1)N1CCN(c2ccccc2F)CC1 (stereo not given),70% (inactive)
3,COc1ccc(C2CC(=O)c3cnc4c(-c5ccccc5)c(C)nn4c3C2)cc1OC (stereo not given),54% (inactive)
4,CSc1nc(-c2ccc(Cl)cc2)nn1C(C)=O,57% (inactive)
5,Cc1ccc(N2CCN(S(=O)(=O)c3nnc(NC(=O)c4cccc(F)c4)s3)CC2)cc1,57% (inactive)
6,CC1=C(C(=O)Nc2ccc(Cl)cc2)C(CC(C)C)n2nc(SCc3ccccc3C)nc2N1 (stereo not given),127% (inactive)
7,Cc1ccccc1C(=O)Nc1cccc(OCc2cc(=O)n3c4c(sc3n2)CCCC4)c1,101% (inactive)
8,CCOc1ccc(C(=O)NCCSc2c(C)[nH]c3ccccc23)cc1OCC,56% (inactive)
9,Cc1cccc(NC(=O)N2CCC(CN3CCc4ccccc4C3)CC2)c1C,-2% (active)
10,CCOC(=O)c1cc(-c2ccccc2)n(CCC(=O)Nc2ccc(Cl)c(C(F)(F)F)c2)c1C,102% (inactive)
11,CCN(CC)CCCNC(=O)Cc1ccc(NC(=O)N2CCCCc3ccccc32)cc1,79% (inactive)
12,Cc1cc(=O)[nH]c2nnc(SCC(=O)Nc3cc(C(F)(F)F)ccc3Cl)n12,116% (inactive)
13,COc1ccccc1NC(=O)N1CCNCC1,73% (inactive)
14,Cc1cccc(-c2nc3scc(CCNS(=O)(=O)c4ccc5c(c4)OCCO5)n3n2)c1,85% (inactive)
15,Cc1cccc(NC(=O)c2ccc(F)c(S(=O)(=O)N3CCN(c4ccc(F)cc4)CC3)c2)c1,-1% (active)
16,Cc1nc(-c2ccc(S(=O)(=O)NCc3ccc(N(C)C)cc3)cc2)co1,83% (inactive)
17,Cc1cc2[nH]c(=O)c(=O)[nH]c2cc1S(=O)(=O)N1CCN(c2cccc(C(F)(F)F)c2)CC1,78% (inactive)
18,Cc1ccccc1NC(=O)CN1C(=O)CCn2nc(-c3cccn3C)cc21,83% (inactive)
19,CCN1CCN(c2oc(/C=C/c3cc(OC)c(OC)c(OC)c3)nc2C#N)CC1,72% (inactive)
20,CC(C)NC(=O)Cn1c(SCC(=O)N2CCc3ccccc32)nc2ccccc21,97% (inactive)
21,COc1ccc(Cl)cc1NC(=O)c1ccc2nc(Cc3ccccc3)oc2c1,101% (inactive)
